PubChem BioAssay (Tox21)
Records with an inconclusive call do not appear. The source made the active and inactive calls. Calls come from the whole dose curve; as a rule, active = well fitted curve in the direction sought with a large enough effect in the repeat runs; inconclusive = weak or mixed curves; inactive = no such curve, though single readings can be large; an effect the other way counts as inactive or inconclusive.

Legend:
[1] = A CellTox Green Cytotoxicity Assay to monitor cytotoxicity in HEK293 cells - 40 hour (AID 1224871); note: nearly all actives have a fitted effect of over 45% in size
In short: (§1)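 Real-time, in one plate: 600 HEK293 cells/well with dead-cell DNA dye, pinned compound after 5 h, 37 C incubation over 40 h; viable cells give no appreciable fluorescence.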

[2] = qHTS RealTime-Glo MT Cell Viability Assay in HEK293 cells - 16 hour (AID 1224872); note: top concentration of the series differs between compounds; nearly all actives have a fitted effect of over 50% in size
In short: (§2)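 Tox21 10K qHTS, HEK293, 600 cells/well, RealTime-Glo reagent co-dispensed with cells; 5 h preincubation, compound by pintool, 37 C, luminescence at 0–40 h.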

[3] = qHTS RealTime-Glo MT Cell Viability Assay in HEK293 cells - 40 hour (AID 1224874); settings: RealTime-Glo luminescence; max response: hits give low values; note: nearly all actives have a fitted effect of over 50% in size
In short: (§3)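 Kinetic, non-lysing viability readout. Seed HEK293 (600/well) with reagent, incubate 5 h at 37 C/5% CO2, pin 23 nL compound in DMSO, incubate at 37 C, read luminescence at 0, 8, 16, 24, 32, 40 h.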

[4] = A CellTox Green Cytotoxicity Assay to monitor cytotoxicity in HEK293 cells - 24 hour (AID 1224875); note: series mostly up to about 77 µM; nearly all actives have a fitted effect of over 45% in size
In short: as §1

[5] = A CellTox Green Cytotoxicity Assay to monitor cytotoxicity in HepG2 cells - 16 hour (AID 1224876); note: nearly all actives have a fitted effect of over 45% in size
In short: (§4)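 Cytotoxicity was tracked as dead-cell DNA fluorescence in HepG2 cells treated with test compounds at 37 C; each time-point value comes from one kinetic series spanning 0, 8, 16, 24, 32 and 40 h.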

[6] = qHTS RealTime-Glo MT Cell Viability Assay in HepG2 cells - 32 hour (AID 1224877); note: nearly all actives have a fitted effect of over 55% in size
In short: (§5)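 Cells + NanoLuc/prosubstrate dispensed (600 cells/well) → 5 h at 37 C/5% CO2 → compounds in DMSO transferred → 40 h incubation at 37 C, luminescence read at 0, 8, 16, 24, 32, 40 h.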

[7] = A CellTox Green Cytotoxicity Assay to monitor cytotoxicity in HepG2 cells - 24 hour (AID 1224878); note: nearly all actives have a fitted effect of over 45% in size
In short: as §4

[8] = A CellTox Green Cytotoxicity Assay to monitor cytotoxicity in HepG2 cells - 40 hour (AID 1224879); note: nearly all actives have a fitted effect of over 40% in size
In short: as §4

[9] = A CellTox Green Cytotoxicity Assay to monitor cytotoxicity in HEK293 cells - 32 hour (AID 1224881); note: nearly all actives have a fitted effect of over 40% in size
In short: as §1

[10] = A CellTox Green Cytotoxicity Assay to monitor cytotoxicity in HepG2 cells - 32 hour (AID 1224883); note: nearly all actives have a fitted effect of over 50% in size
In short: as §4

[11] = A CellTox Green Cytotoxicity Assay to monitor cytotoxicity in HEK293 cells - 8 hour (AID 1224884); note: nearly all actives have a fitted effect of over 35% in size
In short: as §1

[12] = qHTS RealTime-Glo MT Cell Viability Assay in HepG2 cells - 16 hour (AID 1224885); note: nearly all actives have a fitted effect of over 50% in size
In short: as §5

[13] = qHTS RealTime-Glo MT Cell Viability Assay in HEK293 cells - 24 hour (AID 1224886)
In short: as §2

[14] = qHTS RealTime-Glo MT Cell Viability Assay in HEK293 cells - 8 hour (AID 1224887)
In short: as §3

[15] = A CellTox Green Cytotoxicity Assay to monitor cytotoxicity in HEK293 cells - 16 hour (AID 1224888); note: nearly all actives have a fitted effect of over 35% in size
In short: as §1

[16] = qHTS RealTime-Glo MT Cell Viability Assay in HepG2 cells - 0 hour (AID 1224889); note: nearly all actives have a fitted effect of over 50% in size
In short: as §5

[17] = A CellTox Green Cytotoxicity Assay to monitor cytotoxicity in HepG2 cells - 8 hour (AID 1224890); note: nearly all actives have a fitted effect of over 45% in size
In short: as §4

[18] = A CellTox Green Cytotoxicity Assay to monitor cytotoxicity in HepG2 cells - 0 hour (AID 1224882); note: nearly all actives have a fitted effect of over 35% in size
In short: as §4

[19] = qHTS RealTime-Glo MT Cell Viability Assay in HEK293 cells - 0 hour (AID 1224880)
In short: as §3

[20] = qHTS RealTime-Glo MT Cell Viability Assay in HepG2 cells - 8 hour (AID 1224873); note: nearly all actives have a fitted effect of over 55% in size
In short: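 HepG2 cells mixed with RealTime-Glo MT reagents (NanoLuc plus cell-permeant prosubstrate) were seeded at 600 cells/well, incubated 5 h at 37 C/5% CO2, then pinned with compounds in DMSO; nonlytic luminescence tracked viability during 40 h treatment.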
% is set by controls: 0 for no effect and ±100 for the full control effect.

CCCCC(CC)COC(=O)COc1ccc(Cl)cc1Cl (stereo not drawn)
inactive: Potency [1] | Potency [2] | max response [3] 11% | Potency [4] | Potency [5] | Potency [6] | Potency [7] | Potency [8] | Potency [9] | Potency [10] | Potency [11] | Potency [12] | Potency [13] | Potency [14] | Potency [15] | Potency [16] | Potency [17]

O=C(OCCc1ccccc1)c1ccccc1
inactive: Potency [1] | Potency [2] | max response [3] -19.4% | Potency [4] | Potency [5] | Potency [6] | Potency [7] | Potency [8] | Potency [9] | Potency [18] | Potency [10] | Potency [11] | Potency [12] | Potency [13] | Potency [15] | Potency [16] | Potency [17]

CN(C)CCN(Cc1ccsc1)c1ccccn1
inactive: Potency [1] | Potency [2] | max response [3] 1.6% | Potency [4] | Potency [5] | Potency [6] | Potency [7] | Potency [8] | Potency [19] | Potency [9] | Potency [18] | Potency [10] | Potency [11] | Potency [12] | Potency [13] | Potency [14] | Potency [15] | Potency [16] | Potency [17]

C#Cc1cccc(Nc2ncnc3cc(OCCOC)c(OCCOC)cc23)c1
inactive: Potency [1] | Potency [2] | max response [3] -23.8% | Potency [4] | Potency [5] | Potency [6] | Potency [7] | Potency [8] | Potency [19] | Potency [9] | Potency [18] | Potency [10] | Potency [11] | Potency [12] | Potency [13] | Potency [14] | Potency [15] | Potency [16] | Potency [17]

CCOCC(O)COc1ccc(NC(=O)CC[S+](C)C)cc1 (stereo not drawn)
inactive: Potency [1] | Potency [2] | Potency [20] | Potency [4] | Potency [5] | Potency [6] | Potency [7] | Potency [8] | Potency [19] | Potency [9] | Potency [18] | Potency [10] | Potency [11] | Potency [12] | Potency [13] | Potency [15] | Potency [16] | Potency [17]

OC[C@H]1O[C@@H](OCCc2ccc(O)cc2)[C@H](O)[C@@H](O)[C@@H]1O
inactive: Potency [1] | Potency [2] | Potency [20] | Potency [4] | Potency [5] | Potency [6] | Potency [7] | Potency [8] | Potency [19] | Potency [9] | Potency [18] | Potency [10] | Potency [11] | Potency [12] | Potency [13] | Potency [15] | Potency [16] | Potency [17]

COc1ccc(C(=O)N2CCN(CC(=O)N3CCOCC3)CC2)cc1
inactive: Potency [1] | Potency [2] | Potency [20] | Potency [4] | Potency [5] | Potency [6] | Potency [7] | Potency [8] | Potency [19] | Potency [9] | Potency [18] | Potency [10] | Potency [11] | Potency [12] | Potency [13] | Potency [14] | Potency [15] | Potency [16] | Potency [17]

CC1OC(=O)C(C)OC1=O (stereo not drawn)
inactive: Potency [1] | Potency [2] | max response [3] -4.59% | Potency [4] | Potency [5] | Potency [6] | Potency [7] | Potency [8] | Potency [9] | Potency [18] | Potency [10] | Potency [11] | Potency [12] | Potency [13] | Potency [14] | Potency [15] | Potency [16] | Potency [17]

CCCC(=O)Nc1ccc(O)c(C(C)=O)c1
inactive: Potency [1] | Potency [2] | max response [3] -1.71% | Potency [4] | Potency [5] | Potency [6] | Potency [7] | Potency [8] | Potency [19] | Potency [9] | Potency [18] | Potency [10] | Potency [11] | Potency [12] | Potency [13] | Potency [14] | Potency [15] | Potency [16]
